Laboratory results as given in the supplement of paper PMC11417369.
The full ranking holds about 25,000 sequences; the median of “ln(normalized median fluorescence intensity)” is about 9.7, and the highest 2% start at about 11. Many of the other results were omitted from the sample, so the highest values are more common in it than they were.

Tested on: PfAP2-HC AP2 domain (GST-tagged)
Test: gcPBM binding intensity (ln(normalized median fluorescence intensity)); higher = stronger DNA binding
Method in brief: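 An Agilent 4 × 180k array carrying primer-extended double-stranded 36-bp intergenic genomic probes and negative controls received GST-tagged P. falciparum DNA-binding domains expressed in E. coli, about 25 μg on average, for 1 h. The binding buffer contained 1× PBS, 1% milk, 0.2 mg/ml BSA, 0.5% salmon testes DNA and 0.03% Triton X-100. Binding intensity is the top Masliner-normalised natural-log median intensity across replicate spots of either probe orientation, read after Alexa488 anti-GST antibody staining and a 488 nm scan.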

| Sequence | gcPBM binding intensity (ln) |
| --- | --- |
| AAGCATTTTTTTTAAAGCCTGTTCATCATCCTTACC [CACACA_negctrl_site129] | 9.44 |
| AAGAATTATTTTTTATGTACTTATATGTCAATTTTC [XGTACX_site6676] | 9.68 |
| CATATACATACACATACACACATACAGACATACACA [CACACA_site6919] | 10.2 |
| AAAAAGAAAAAACTTACACACATATATACAGACATG [CACACA_site550] | 10 |
| AAAAAAAAAAAAAACACACACACAAATACAAATACA [CACACA_site414] | 11.5 |
| TGATCAGATAGACACACACACAAAAAAAAAAAAAAA [CACACA_site7805] | 10.1 |
| ATTTTTTTGTTATTGTTGAAAAGATGGTTCTTTTTT [CACACA_negctrl_site1346] | 9.52 |
| AAATTGGGGCTTGTTACACACTTAGTGCGAGTTCTA [CACACA_site582] | 9.75 |
| CATTATTTATTTTAATGTACTTATTTTTAAATTGGT [XGTACX_site8038] | 9.54 |
| TTGGGGTATCTTCCTATGCACACTTGTTATGTACTA [CACACA_site831] | 9.85 |
| AAAAAAAAACAAAAAAGTACAAAATAAAAATACGTT [XGTACX_site4566] | 9.75 |
| AAGACACAAAAACACACACACATACATACATACATA [CACACA_site454] | 10.3 |
| ATGTCCTATATTAGTACACACATGAAAATATAAATA [CACACA_site7497] | 9.66 |
| GTTATAGAAGCATTCACACACACACGGACATACACA [CACACA_site6801] | 10.7 |
| AACAAAAAAACAAACACACACACACGCATATTTATA [CACACA_site7680] | 11.2 |
| ATTCCACTGTTTTAGTGTACTGGTCGTTTTTTTTTT [XGTACX_site1738] | 9.89 |
| TTTTTATTTGGTTGTGTACACATATATATATATATA [CACACA_site5844] | 9.84 |
| AAGAAAAAAAAAATTACACACTGCGCAGATACACAA [CACACA_site1289] | 9.86 |
| AAAAAAATAGTCTTCTTGCACTTTTTAATTTATTTT | 9.6 |
| CCCTTTTTTTTTTAATGTACATATAATTATATATTT [XGTACX_site8568] | 9.88 |
| TTAAATAAAATAAAAACATGCACACTTTATTTTTTT [TGCATGCA_site719] | 9.74 |
| ATTTATTTTTTACATTGTACATATTTATTCCTTTTA [XGTACX_site8028] | 9.95 |
| AAAACAAACGGACACACACACATATATATATATATA [CACACA_site5924] | 10.5 |

| Sequence | gcPBM binding intensity (ln) |
| --- | --- |
| CACATACACATACACATACACACGCATAGAAACATA [CACACA_site2136] | 10.5 |
| CACACGCACGAACACACACACACACGCGCACATATA [CACACA_site6304] | 11 |
| TACACAAGAAAATTCACACACACACCCATATATATA [CACACA_site3879] | 10.7 |
| AATATAAATAAAAACACACACACACCCATATATATA [CACACA_site2267] | 11.3 |
| ATAGATATAACATATGCATGTAAAATATAACCACTC [TGCATGCA_site60] | 9.97 |
| AAAAAAAAAAAATATACACACACACCGACACATAAA [CACACA_site9270] | 10.9 |
| GAAATAGAGAAACACACACACATATATTTATGTATT [CACACA_site3967] | 10.4 |
| AAATTAATAAGTCACACACACATATATAATATATAT [CACACA_site799] | 10.4 |
| ATCATTTGCTCACGCACACACACATAAAAAGAAAAA [CACACA_site4349] | 10.2 |
| ATTCATTCATATGTTACACACACACGCCCACATAAA [CACACA_site7513] | 10.6 |
| ATAAAAAAAAGAAAAACACACACATATATATATATA [CACACA_site8243] | 10.4 |
| AACATTATAAGACACACACACACATATATATATATA [CACACA_site8259] | 10.8 |
| ACAAAAAAAAAAAAAATACACACACATAAAAAAAAA [TGCATGCA_negctrl_site333] | 10.2 |
| TATTAATTATTATGACATACATATCAGTTATTAAAA [CACACA_negctrl_site600] | 9.35 |
| AGTATACATATATATACACACACATATATATATATA [CACACA_site7883] | 9.87 |
| AATATAAGCAAATACACACACACATATATATATATA [CACACA_site3805] | 10.7 |
| ATGAATTTTTCTCTACAAAAGGATATAATAAAAATA [XGTACX_negctrl_site461] | 9.37 |
| ATATATTTATATATTACACACAATATTGTAGACATA [CACACA_site4669] | 9.74 |
| TCAACAAATAAACTTTGTACATATATACAAAATATA [XGTACX_site4447] | 9.53 |
| AAAAAAAACAGACACACACACAAATATATAAAAATA [CACACA_site1172] | 10.6 |
| TTTCACATATATATGGTGCATATTTTATGTGTAAAT [GTGCAC_site9937] | 9.7 |
| CACCCACCCACATACACACACATACACATATATATA [CACACA_site1722] | 10.3 |
| TTTTATGCATGTGAAGTGCAAAATAAAAAATAAAAT [GTGCAC_site9612] | 9.56 |

| Sequence | gcPBM binding intensity (ln) |
| --- | --- |
| ATAATTAACAAATACACACACACACCCAGACAAAAA [CACACA_site4445] | 10.8 |
| TCTCATAGGAAACACACACACACACCCACATATATA [CACACA_site1738] | 11 |
| TAAAATATAAGACACACACACATATATTTATATATC [CACACA_site6248] | 10.5 |
| TATTTTTTTCTTACTACACACATATATATGCTTTCC [CACACA_site4058] | 10 |
| GTTAATTGAAGATTCACACATAAATATATATATAAT [CACACA_site5482] | 9.61 |
| ACCATCCTTAATACTTATTTTTTCACAATTAAGTAA [GTGCAC_negctrl_site269] | 9.59 |
| CAAGAAACAGTGATACGTACACATATATATATATAT [XGTACX_site3229] | 9.91 |
| ACATTCTATACATACACACCCACACCCAAAAAAAAA [CACACA_site863] | 10 |
| AACAGACAGAAACACACACACATATATATATATATA [CACACA_site3394] | 10.8 |
| ATAGTAAACGAAATAAAAAGATTAGCATAATATCCT [CACACA_negctrl_site1730] | 9.79 |
| AGCACACCCACAAAAACACACACAAAGGTGTTCTTA [CACACA_site8355] | 10.5 |
| AATAAAAAAGAATATACACACATAAATATAAAATAT [CACACA_site683] | 10 |
| TGGGAGCACAGACACACACACACACCGATATATATA [CACACA_site8001] | 11.3 |
| ATGTACCTATTTCATACACACACACCCACAAACAAA [CACACA_site8232] | 10.4 |
| AATTAAACTCACACCACACACAAAAAAAAAAAAAAA [CACACA_site693] | 10.3 |
| ATATATATTTATATATGTACATATTTTTGTGTATTT [XGTACX_site1183] | 9.93 |
| ACATCAAGCAGACACACACACACACCCACCCACCGA [CACACA_site371] | 10.7 |
| TTGTAGGAATTTATTTTGACTGATAATTAATACGTT [GTGCAC_negctrl_site46] | 9.47 |
| AAAAAATAAATAAACATAAATAAATAAATAAATATA [XGTACX_negctrl_site340] | 9.73 |
| AAAAAAAAAAGACACACACACACACGCATATACATA [CACACA_site7289] | 10.7 |
| AAATATTTATAGGTTTGTACTTATAAATAAAAAAAA [XGTACX_site7360] | 9.5 |
| TGCATATGCATTATTTGTACATATGTAGATAATTAT [XGTACX_site6930] | 9.63 |
| TTGTTTATTTGTAAAGCTAACAAGAAATGTGAATAT [CACACA_negctrl_site931] | 9.51 |

| Sequence | gcPBM binding intensity (ln) |
| --- | --- |
| ATAATTAACAAATACACACACACACGCCCACAAAAA [CACACA_site6389] | 11.6 |
| GGTACATACAGACACACACACAAAAAAAAAAAAATA [CACACA_site6844] | 11.2 |
| GTAAAAAAATAGCACACACACAAAAACACGCACAAA [CACACA_site6723] | 11.4 |
| ATGTTACTCAGACACACACACATAAAAAAACAAAAA [CACACA_site3249] | 10.4 |
| ATGAACATATCAATTCTCAAAATAGGATGAGAGCAT [CACACA_negctrl_site230] | 9.6 |
| AACCACAGACATATAACACACATATACAATATATAT [CACACA_site5142] | 10.4 |
| ACAAATAAATAAATATGTACTTAATTATATAATTGA [XGTACX_site5626] | 9.5 |
| AGTCAATTTTGTGTGTCAACATTTATATAAAGAATG [TGCATGCA_negctrl_site400] | 9.71 |
| TCTTAATTTGTTATATGTACATAATATAATTGTATA [XGTACX_site5184] | 9.55 |
| ATTAAATAAAATCATGCACACAATATATATTTTAAG [CACACA_site2495] | 9.71 |
| TTATAAAATGGGCAAACACACACAAAAAAAAGATAT [CACACA_site8476] | 10.9 |
| ATACTAAAGAAACACACACACATATATATATAGAAT [CACACA_site100] | 10.9 |
| CTATTTCATAAACACACACACACAAACAAACATATA [CACACA_site8234] | 11.5 |
| AACAGACAAAGACACACACACATACATACATACATA [CACACA_site6351] | 10.4 |
| TATTTTTCTTTATTGGTACACACGAAAAAAAAATTG [CACACA_site3054] | 9.53 |
| CATTTAACATAAATTAAACACACAATATAATACATT [CACACA_site8333] | 9.73 |
| ATATCTTATATTATCACACACACACCCACAAAACAG [CACACA_site1464] | 11.5 |
| TATTTGTAAAAATTGTGTACTTAGAAAATTCCAAAA [XGTACX_site6007] | 9.22 |
| ATAAAGAAAAATAGAAGTACATATATGCATGTTAAT [XGTACX_site4480] | 9.86 |
| ATAAGAAAAAGACACACACACAAAAAAAAAAAAAAA [CACACA_site2828] | 10.2 |
